Values joined by “and” are separate entries in the source; they are usually repeats but may differ in a detail not shown here. Equal values may be shown once. Inconclusive results are not listed. The source holds several records for some structures; these can differ, active in one and inactive in another. Active and inactive are the calls of the source. Unless noted, calls come from the whole dose curve; as a rule, active = well fitted curve in the direction sought with a large enough effect in the repeat runs; inconclusive = weak or mixed curves; inactive = no such curve, though single readings can be large; an effect the other way counts as inactive or inconclusive.

This is an account of results in PubChem BioAssay (Tox21).

The target in assay [1] is Acetylcholinesterase (Homo sapiens) (UniProt P22303). Nature of the assay: Acetylcholinesterase (AChE) small molecule antagonists: colormetric cell-based qHTS assay (AID 1347395; calls by dose curve; note: nearly all actives have a fitted effect of over 30% in size). The procedure, abridged: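 Cells (SH-SY5Y, 2,000 per well) are seeded and left overnight at 37 C. Compound is added for 30 min, then DTNB and acetylthiocholine for a further 90 min at 37 C before absorbance-based thiocholine detection.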
Acetylcholinesterase (Homo sapiens), sequence (P22303 whole entry, looked up): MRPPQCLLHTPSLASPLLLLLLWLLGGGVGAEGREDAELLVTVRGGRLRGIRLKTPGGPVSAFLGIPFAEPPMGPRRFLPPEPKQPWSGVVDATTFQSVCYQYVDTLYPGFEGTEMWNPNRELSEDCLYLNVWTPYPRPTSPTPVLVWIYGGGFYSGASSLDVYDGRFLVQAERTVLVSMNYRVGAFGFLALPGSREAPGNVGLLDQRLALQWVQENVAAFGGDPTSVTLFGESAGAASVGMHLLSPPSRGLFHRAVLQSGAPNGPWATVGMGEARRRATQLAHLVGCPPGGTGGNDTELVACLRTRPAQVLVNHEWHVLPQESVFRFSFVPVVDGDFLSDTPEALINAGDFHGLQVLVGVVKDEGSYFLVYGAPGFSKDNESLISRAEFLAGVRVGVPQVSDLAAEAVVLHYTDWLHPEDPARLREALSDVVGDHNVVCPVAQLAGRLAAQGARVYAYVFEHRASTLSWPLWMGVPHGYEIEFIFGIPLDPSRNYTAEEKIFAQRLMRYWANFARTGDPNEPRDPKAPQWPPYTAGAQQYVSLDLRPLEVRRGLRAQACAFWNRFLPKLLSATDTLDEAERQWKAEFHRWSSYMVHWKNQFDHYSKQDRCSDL

For assay [2] the target is unchanged. In words: Acetylcholinesterase (AChE) small molecule antagonists: enzyme-based qHTS assay (AID 1347397; calls by dose curve; note: nearly all actives have a fitted effect of over 55% in size). The settings on record: Potency: AChE enzyme activity inhibition. The procedure, abridged:
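Recombinant human AChE (50 mU/mL) preincubated with compound 30 min at room temperature; acetylthiocholine plus DTNB then added, and thiocholine formation read colorimetrically after 10 min at room temperature. DMSO served as vehicle control.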

The target is the same in assay [3]. Nature of the assay: Acetylcholinesterase (AChE) small molecule antagonists: fluorescence cell-based qHTS assay (AID 1347398; calls by dose curve; note: nearly all actives have a fitted effect of over 50% in size). The note with it: Potency: AChE activity. The procedure, abridged: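 SH-SY5Y cells (2000/well), attached overnight, incubated with compound 30 min at 37 C. Acetylthiocholine plus Thiolite Green then added for 40 min at room temperature. Thiocholine fluorescence (Ex/Em 490/520 nm) reports cellular AChE activity.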

For assay [4] the target is unchanged. Nature of the assay: Acetylcholinesterase (AChE) small molecule antagonists: enzyme-based qHTS assay with human liver microsomes (AID 1347399; calls by dose curve; note: nearly all actives have a fitted effect of over 60% in size). The settings on record: Potency: qHTS inhibition. The procedure, abridged: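 Recombinant human AChE (50 mU/mL in the enzyme mix) and human liver microsomes (0.25 mg/mL final) were preincubated with compound and NADPH (0.25 mg/mL final) for 30 min at 37 C. Acetylthiocholine/DTNB was then added; thiocholine was read colorimetrically after 10 min at room temperature.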

The target in assay [5] is Cytochrome P450 2D6 (Homo sapiens) (UniProt P10635). In words: Cytochrome P450 Family 2 Subfamily D Member 6 (CYP2D6) small molecule antagonists: luciferase reporter qHTS assay (AID 1671196). Note: nearly all actives have a fitted effect of over 50% in size. The procedure, abridged: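 Inhibition of CYP2D6 was gauged by loss of luminescence, since light produced tracks the luciferin generated from a proluciferin substrate. A 10 min room-temperature preincubation preceded 1 h NADPH-supported turnover.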
Cytochrome P450 2D6 (Homo sapiens), sequence (P10635 whole entry, looked up): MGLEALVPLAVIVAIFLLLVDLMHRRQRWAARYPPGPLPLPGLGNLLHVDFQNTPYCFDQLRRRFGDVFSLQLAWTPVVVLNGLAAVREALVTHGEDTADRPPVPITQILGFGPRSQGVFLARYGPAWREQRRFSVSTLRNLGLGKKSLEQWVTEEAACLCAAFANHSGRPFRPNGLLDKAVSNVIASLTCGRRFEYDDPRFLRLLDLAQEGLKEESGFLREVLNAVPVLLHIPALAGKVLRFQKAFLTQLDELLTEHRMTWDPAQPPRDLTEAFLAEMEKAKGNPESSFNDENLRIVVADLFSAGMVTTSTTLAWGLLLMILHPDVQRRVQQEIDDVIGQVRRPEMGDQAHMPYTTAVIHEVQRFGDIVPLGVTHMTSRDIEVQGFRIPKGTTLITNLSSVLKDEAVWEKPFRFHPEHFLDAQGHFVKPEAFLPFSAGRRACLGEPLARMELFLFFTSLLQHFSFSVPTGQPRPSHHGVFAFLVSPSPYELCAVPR

Assay [6] addresses Cytochrome P450 2C19 (Homo sapiens) (UniProt P33261). Nature of the assay: Cytochrome P450 Family 2 Subfamily C Member 19 (CYP2C19) small molecule antagonists: luciferase reporter qHTS assay (AID 1671197). Note: nearly all actives have a fitted effect of over 65% in size. The procedure, abridged:
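Compounds were tested on CYP2C19 activity via proluciferin conversion to luciferin. The 37C, 1 h reaction followed NADPH addition; detection reagent stopped it.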

Assay [7] deals with Cytochrome P450 2C9 (Homo sapiens) (UniProt P11712). Nature of the assay: Cytochrome P450 Family 2 Subfamily C Member 9 (CYP2C9) small molecule antagonists: luciferase reporter qHTS assay (AID 1671198). Note: nearly all actives have a fitted effect of over 50% in size. The procedure, abridged:
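P450-Glo proluciferin substrate with CYP2C9 enzyme; 10 min RT preincubation, then NADPH regeneration 1 h at 37C; luciferin detection reagent 20 min RT, luminescence in relative luminescence units.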

For assay [8], the target named is Cytochrome P450 1A2 (Homo sapiens) (UniProt P05177). Nature of the assay: Cytochrome P450 Family 1 Subfamily A Member 2 (CYP1A2) small molecule antagonists: luciferase reporter qHTS assay (AID 1671199). Note: nearly all actives have a fitted effect of over 50% in size. The procedure, abridged: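 Signal from luciferin formed by CYP1A2 from a proluciferin substrate is read as luminescence, expressed in relative luminescence units. Compounds sit with enzyme 10 min, NADPH-driven reaction runs 1 h, all at room temperature.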
Cytochrome P450 1A2 (Homo sapiens), sequence (P05177 whole entry, looked up): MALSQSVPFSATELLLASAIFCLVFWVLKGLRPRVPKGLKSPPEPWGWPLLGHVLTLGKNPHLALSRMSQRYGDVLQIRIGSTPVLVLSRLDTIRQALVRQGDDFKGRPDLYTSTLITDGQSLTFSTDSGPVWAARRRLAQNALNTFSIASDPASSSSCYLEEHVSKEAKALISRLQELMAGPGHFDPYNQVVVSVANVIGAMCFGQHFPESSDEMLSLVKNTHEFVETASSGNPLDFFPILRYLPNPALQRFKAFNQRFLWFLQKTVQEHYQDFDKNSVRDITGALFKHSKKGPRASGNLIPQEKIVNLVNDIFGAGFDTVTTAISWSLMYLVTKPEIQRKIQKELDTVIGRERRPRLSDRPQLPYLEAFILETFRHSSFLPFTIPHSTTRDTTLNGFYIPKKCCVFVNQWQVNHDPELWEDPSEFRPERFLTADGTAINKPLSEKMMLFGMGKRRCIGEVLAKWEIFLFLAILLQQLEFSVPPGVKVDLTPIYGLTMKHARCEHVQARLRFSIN

For assay [9], the target named is Voltage-gated inwardly rectifying potassium channel KCNH2 (Homo sapiens) (UniProt Q12809). Nature of the assay: Human Ether-a-go-go-Related Gene (hERG) channel small molecule antagonists: fluorescence cell-based qHTS assay (AID 1671200). Note: nearly all actives have a fitted effect of over 50% in size. The procedure, abridged: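 Fluorescence at 540 nm emission (480 nm excitation) was recorded kinetically for 2 min at 1-second intervals once the thallium-containing stimulus reached cells previously loaded with FluxOR II dye.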
Voltage-gated inwardly rectifying potassium channel KCNH2 (Homo sapiens), sequence (Q12809 whole entry, looked up): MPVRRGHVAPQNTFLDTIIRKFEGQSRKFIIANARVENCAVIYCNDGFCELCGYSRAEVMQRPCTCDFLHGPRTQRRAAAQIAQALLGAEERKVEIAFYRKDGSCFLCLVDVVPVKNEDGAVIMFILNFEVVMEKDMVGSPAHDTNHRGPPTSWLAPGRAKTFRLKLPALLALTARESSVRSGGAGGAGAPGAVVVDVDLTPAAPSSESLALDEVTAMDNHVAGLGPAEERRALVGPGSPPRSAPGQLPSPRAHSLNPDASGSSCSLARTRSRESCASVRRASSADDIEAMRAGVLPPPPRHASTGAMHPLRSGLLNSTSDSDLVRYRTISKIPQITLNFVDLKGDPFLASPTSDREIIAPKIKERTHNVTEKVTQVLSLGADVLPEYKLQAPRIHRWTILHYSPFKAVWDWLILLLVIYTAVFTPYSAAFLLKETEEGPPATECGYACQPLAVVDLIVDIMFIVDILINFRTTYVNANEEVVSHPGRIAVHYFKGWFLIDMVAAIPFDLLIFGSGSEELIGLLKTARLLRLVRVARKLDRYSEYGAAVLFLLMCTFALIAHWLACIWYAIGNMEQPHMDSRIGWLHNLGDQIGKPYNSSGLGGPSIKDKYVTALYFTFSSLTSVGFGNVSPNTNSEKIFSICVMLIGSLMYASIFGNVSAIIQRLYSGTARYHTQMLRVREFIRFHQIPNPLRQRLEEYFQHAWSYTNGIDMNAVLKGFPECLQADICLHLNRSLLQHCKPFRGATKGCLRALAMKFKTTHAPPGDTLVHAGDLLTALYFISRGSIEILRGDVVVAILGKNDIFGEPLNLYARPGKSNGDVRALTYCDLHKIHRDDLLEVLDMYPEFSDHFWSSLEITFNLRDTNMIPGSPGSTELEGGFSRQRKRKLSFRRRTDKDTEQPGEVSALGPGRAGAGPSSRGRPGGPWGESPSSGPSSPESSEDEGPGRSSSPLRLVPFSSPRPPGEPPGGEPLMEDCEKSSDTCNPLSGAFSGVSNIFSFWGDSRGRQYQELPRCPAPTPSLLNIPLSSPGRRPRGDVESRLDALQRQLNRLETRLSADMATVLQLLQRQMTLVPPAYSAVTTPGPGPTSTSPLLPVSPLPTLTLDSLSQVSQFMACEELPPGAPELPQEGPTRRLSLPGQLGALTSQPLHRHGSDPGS

Assay [10] addresses Cytochrome P450 3A4 (Homo sapiens) (UniProt P08684). In words: Cytochrome P450 Family 3 Subfamily A Member 4 (CYP3A4) small molecule antagonists: luciferase reporter qHTS assay (AID 1671201). Note: nearly all actives have a fitted effect of over 50% in size. The procedure, abridged: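 qHTS, 1536-well. CYP3A4 + proluciferin substrate, cpd 10 min RT → NADPH regen 1 h RT → detection reagent 20 min → luminescence (RLU). Ketoconazole positive control.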
Potency is the fitted concentration of half-maximal effect.

Cytochrome P450 2C19 (Homo sapiens), sequence (P33261 whole entry, looked up): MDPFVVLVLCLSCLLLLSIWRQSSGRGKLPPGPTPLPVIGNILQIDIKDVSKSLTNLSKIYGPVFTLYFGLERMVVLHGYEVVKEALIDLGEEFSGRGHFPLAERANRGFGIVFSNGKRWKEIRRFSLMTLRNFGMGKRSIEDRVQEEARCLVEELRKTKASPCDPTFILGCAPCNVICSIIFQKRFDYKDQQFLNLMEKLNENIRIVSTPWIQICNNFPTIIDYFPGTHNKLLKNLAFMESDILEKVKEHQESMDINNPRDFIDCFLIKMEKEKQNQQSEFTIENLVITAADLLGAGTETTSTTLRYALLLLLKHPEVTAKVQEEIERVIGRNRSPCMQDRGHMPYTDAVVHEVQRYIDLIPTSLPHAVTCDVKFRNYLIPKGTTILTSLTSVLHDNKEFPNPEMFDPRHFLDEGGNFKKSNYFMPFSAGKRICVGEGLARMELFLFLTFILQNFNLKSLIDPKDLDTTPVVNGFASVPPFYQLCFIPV
Cytochrome P450 2C9 (Homo sapiens), sequence (P11712 whole entry, looked up): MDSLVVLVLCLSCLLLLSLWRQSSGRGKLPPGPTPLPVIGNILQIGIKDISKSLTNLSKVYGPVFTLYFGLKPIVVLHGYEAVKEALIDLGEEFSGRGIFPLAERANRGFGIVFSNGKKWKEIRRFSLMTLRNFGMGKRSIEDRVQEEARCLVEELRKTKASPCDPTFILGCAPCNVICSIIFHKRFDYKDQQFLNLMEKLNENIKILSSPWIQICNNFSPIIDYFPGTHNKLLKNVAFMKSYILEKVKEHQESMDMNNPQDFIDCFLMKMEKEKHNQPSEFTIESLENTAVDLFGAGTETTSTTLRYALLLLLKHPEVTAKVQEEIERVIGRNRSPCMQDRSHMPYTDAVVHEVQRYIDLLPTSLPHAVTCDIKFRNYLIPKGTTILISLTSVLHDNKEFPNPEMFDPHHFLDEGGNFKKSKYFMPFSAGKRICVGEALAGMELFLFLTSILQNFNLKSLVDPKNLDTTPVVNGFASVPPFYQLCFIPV
Cytochrome P450 3A4 (Homo sapiens), sequence (P08684 whole entry, looked up): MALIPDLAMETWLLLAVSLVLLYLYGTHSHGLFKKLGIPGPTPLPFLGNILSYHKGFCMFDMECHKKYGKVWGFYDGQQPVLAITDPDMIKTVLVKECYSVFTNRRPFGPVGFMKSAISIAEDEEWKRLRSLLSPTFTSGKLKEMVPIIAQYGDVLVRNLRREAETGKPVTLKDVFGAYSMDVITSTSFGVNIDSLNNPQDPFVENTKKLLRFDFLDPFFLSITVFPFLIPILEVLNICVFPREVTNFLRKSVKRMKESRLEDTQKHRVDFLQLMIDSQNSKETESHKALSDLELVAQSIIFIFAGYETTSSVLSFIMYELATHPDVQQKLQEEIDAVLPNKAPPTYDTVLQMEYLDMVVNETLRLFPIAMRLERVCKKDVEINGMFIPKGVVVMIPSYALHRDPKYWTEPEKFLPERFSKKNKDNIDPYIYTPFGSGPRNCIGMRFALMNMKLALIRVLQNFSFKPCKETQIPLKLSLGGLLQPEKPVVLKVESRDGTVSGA

In the case of `CC(C)N(C(=O)SCC(Cl)=C(Cl)Cl)C(C)C`, the Potency entry in [1], in assay [2], in [3], in assay [4], in [5] and in assay [8] was “inactive” each time. Further, the Potency entry in [10] is “inactive”. The Potency was 35.1 µM (active) and 5.03 µM (active) in [6]; “inactive and 31.7 µM (active)” in assay [7]; 27.5 µM (active) in assay [9].
For `CCCCN(CCCC)N=O`, the Potency result in assay [1], in [4], in assay [5], in assay [7], in [8] and in [9] was “inactive” each time. In assay [10], the Potency entry was “inactive”. Further, the Potency in assay [2] was 34.1 µM (active) and inactive; in [3], 12.1 µM (active) and inactive; in assay [6], 60.7 µM (active) and inactive.
Turning to `Oc1cc(Cl)c(Cl)cc1Cl`, the Potency entry in assay [1], in assay [2], in [3], in [4], in [5] and in assay [6] was “inactive” throughout. Besides, the Potency result in assay [7], in [9] and in assay [10] was “inactive” each time. Also, in assay [8], the Potency is 22.3 µM (active) and 20 µM (active) and 22.4 µM (active).
Consider `COP(=S)(OC)Oc1ccc([N+](=O)[O-])cc1`, for which the Potency in assay [1] was 25.2 µM (active); in assay [3], “inactive and 35.6 µM (active)”; in assay [5] it was “inactive and 35.6 µM (active)”; in [6], 8.95 µM (active) and 2.52 µM (active); in assay [7] it was 35.6 µM (active) and 12.6 µM (active); in assay [8], 7.11 µM (active) and 2 µM (active). In addition, the Potency in assay [10] was 17.8 µM (active). For the same compound, the Potency entry in assay [2], in [4] and in [9] was “inactive” each time.
With `O=P(Oc1ccccc1)(Oc1ccccc1)Oc1ccccc1`, the Potency is 19.9 µM (active) and 20 µM (active) in assay [1]; 7.06 µM (active) and 11.2 µM (active) in assay [2]; 2.51 µM (active) and 3.56 µM (active) in assay [3]; 35.4 µM (active) and 71 µM (active) in [4]; 2.81 µM (active) and 5.64 µM (active) in [6]; 6.3 µM (active) and 6.33 µM (active) in assay [7]. In assay [8], the Potency was 9.98 µM (active) and 11.2 µM (active). In addition, the Potency entry in assay [5] and in assay [10] was “inactive” in each case.
For `CCc1cccc(CC)c1N(COC)C(=O)CCl`, the Potency entry in assay [1], in assay [2], in [3], in assay [4], in assay [5] and in assay [8] was “inactive” in each case. The Potency is 9.71 µM (active) and 71 µM (active) in assay [6]; 30.7 µM (active) and 39.9 µM (active) in assay [7].
Take `CCCCCCCCOC(=O)c1ccccc1C(=O)OCCCCCCCC`: the Potency entry in assay [1], in assay [2], in assay [3], in assay [4] and in assay [5] was “inactive” each time. Further, the Potency is 50.1 µM (active) and inactive in assay [6]; 14.2 µM (active) in [7].
Turning to `CCOP(=S)(OCC)O/N=C(\C#N)c1ccccc1`, the Potency was 63.3 µM (active) and 17.4 µM (active) in assay [1]; 56.4 µM (active) in assay [2]; 39.9 µM (active) in assay [3]; 1.78 µM (active) and 1.55 µM (active) in assay [4]; 35.6 µM (active) in assay [5]; 224 nM (active) and 347 nM (active) in [6]. The Potency is 2 µM (active) and 2.19 µM (active) in assay [7]; 1.42 µM (active) and 1.23 µM (active) in assay [8]. Moreover, in assay [9], the Potency entry was “inactive”.
As to `CC(C)(OOC(C)(C)c1ccccc1)c1ccccc1`, the Potency entry in [1], in assay [2], in [3], in [4], in [8] and in assay [9] was “inactive” each time. Moreover, the Potency entry in assay [10] was “inactive”. The Potency in assay [5] was 35.1 µM (active) and inactive; in assay [6], 35.1 µM (active) and 6.33 µM (active); in assay [7], 31.3 µM (active) and 31.7 µM (active).
On to `Cc1cccc(N)c1N`, for which the Potency result in [1], in [2], in assay [3], in [4] and in assay [9] was “inactive” in each case. Besides, the Potency in assay [5] was 61.2 µM (active) and 17.8 µM (active); in [6] it was 38.6 µM (active) and 35.6 µM (active); in assay [7] it was 34.4 µM (active) and 35.6 µM (active); in [8], 7.7 µM (active) and 14.2 µM (active); in assay [10], 3.86 µM (active) and 11.2 µM (active).
Take `N#CCCCl`: the Potency entry in assay [1], in assay [2], in assay [3], in [4], in [5] and in assay [7] was “inactive” each time. Further, the Potency result in assay [8], in [9] and in assay [10] was “inactive” each time. The Potency in [6] is 77.7 µM (active) and inactive.
Regarding `c1nc[nH]n1`, the Potency result in assay [1], in assay [2], in [3], in assay [4], in assay [5] and in assay [6] was “inactive” throughout. The Potency result in [7], in assay [9] and in [10] was “inactive” in each case. Also, the Potency in [8] is 62 µM (active) and 71 µM (active).
For `CCC(C)(C)c1ccc(O)cc1`, the Potency result in [1], in [2], in assay [3], in [4], in assay [5] and in assay [6] was “inactive” throughout. The Potency result in [8], in assay [9] and in assay [10] was “inactive” each time. Moreover, in assay [7], the Potency is 71.8 µM (active) and 63.3 µM (active).
As for `C#CCOS(=O)OC1CCCCC1Oc1ccc(C(C)(C)C)cc1` (configuration not stated), the Potency entry in [1], in assay [2], in assay [3] and in assay [4] was “inactive” in each case. For the same compound, the Potency in [5] was 22.5 µM (active) and 22.4 µM (active); in assay [6] it was 895 nM (active) and 710 nM (active); in assay [7], 503 nM (active) and 502 nM (active); in assay [8], 8.95 µM (active) and 8.94 µM (active); in assay [10], 1.59 µM (active) and 2.83 µM (active).
Consider `Nc1ccc(-c2ccccc2)cc1`, for which the Potency entry in [1], in assay [2], in assay [3], in [4] and in [9] was “inactive” each time. Also, the Potency in assay [5] is 35.6 µM (active); in assay [6], 11.6 µM (active) and 11.2 µM (active); in assay [7], 13 µM (active) and 12.6 µM (active); in assay [8], 1.83 µM (active) and 6.33 µM (active); in assay [10], 6.5 µM (active) and 20 µM (active).
On to `CCOc1cc(C=O)ccc1O`, for which the Potency result in [1], in [2], in assay [3], in assay [4], in assay [5] and in [6] was “inactive” in each case. Also, the Potency result in [7], in [9] and in assay [10] was “inactive” each time. In addition, the Potency in assay [8] is 40 µM (active) and 39.9 µM (active).
